Bioassay records from PubChem BioAssay.
aSyn 5UTR act: Activators working through SNCA 5'UTR binding (MLPCN). alpha-synuclein 5'UTR reporter, activators screen. 300,000 tested, 7.1% active. activity score, % (tested at 7.5 µM), hits read low. AID 1814; in the data active = activity score below about -60%
* marks the source's active call; other numbers are inactive results. These entries were drawn from the full list.

SMILES	aSyn 5UTR act
O=c1c2ccccc2oc2ccc(Oc3ccccc3)cc12	-123*
COc1ccc(OC)c(NC(=O)c2cc(-c3cc(C)ccc3O)n[nH]2)c1	-104*
CCc1ccc2nc3nc(C)cc(C)c3c(N)c2c1	-391*
COc1ccc(CNc2nc(Cl)c(C#N)s2)cc1	-95*
O=C(COc1ncnc2cc(Cl)ccc12)c1ccccc1	-62*
CCOc1cccc(Nc2ccc([N+](=O)[O-])cn2)c1	-102*
CC1CN(C(=O)c2ccc(COc3ccc(C(C)C)cc3)o2)CC(C)O1 (configuration not stated)	-110*
CSc1ccc(C2N=C(c3ccccc3)NO2)cc1 (configuration not stated)	-128*
CCC(=O)Nc1cccc(-c2ccc(N3CCN(C)CC3)nn2)c1	-73*
CC(C)Nc1nnc(SCC(=O)Nc2ccc3c(c2)C(=O)c2ccccc2C3=O)s1	-184*
O=C(NCCc1ccccc1F)c1cccc2cccnc12	-147*
Cc1cccc(-c2cccc(NC(=O)C3CCCN(C(=O)c4csc(C)n4)C3)c2)c1 (configuration not stated)	-70*
COc1ccc(-c2nsc(SCC(=O)Nc3ccc4c(c3)OCO4)n2)cc1	-109*
COc1cccc(NC(=O)Nc2ccccc2SC)c1	-72*
COc1ccc2nc3sc(C(=O)NCc4cccs4)c(N)c3cc2c1	-97*
C/C(=N\Nc1ccc(C)c(Cl)c1)c1cccnc1	-105*
C/C(CC(=O)Nc1cc(C)ccn1)=N\NC(=O)C(=O)Nc1cccc(C)c1	-74*
Cc1ccccc1NC1=C/C(=N\S(=O)(=O)c2ccc(C(=O)O)cc2)c2ccccc2C1=O	-69*
COc1ccc(/C(N)=N/OC(=O)c2ccc3c(c2)OCO3)cc1	-98*
CC(C)Sc1nnc(NC(=O)c2ccco2)s1	-64*
Cc1csc(SCC(=O)Nc2sccc2C(N)=O)n1	-110*
O=C(Nc1cccnc1)c1cn(-c2ccccc2)nc1-c1cccs1	-84*
CN=c1scc(-c2ccccc2Br)n1/N=C/c1ccc[nH]1	64
Cc1ccc(N(CC(=O)Nc2ccc3c(c2)OCCO3)S(C)(=O)=O)cc1	-99*
COc1cc(C=O)c(Br)cc1OCc1ccc(C)cc1	-204*
SMILES	aSyn 5UTR act
Cc1cc(Br)ccc1OCc1nc(-c2cccnc2)no1	-114*
CC(Oc1ccc(Cl)cc1Cl)c1nc(-c2ccc(NC(=O)c3ccco3)cc2)no1 (configuration not stated)	-147*
COc1cc(CNC(=O)C2CC2)ccc1OCc1ccccc1	-97*
CCc1nccn1CCC(=O)N1CCCC(N2CCN(c3cccc(Cl)c3)CC2)C1 (configuration not stated)	-67*
COc1ccc(C(C)NCCC(c2ccc(OC(C)C)cc2)c2ccccc2OC)cc1 (configuration not stated)	93
CCOc1ccc(/C=C2\SC(=S)N(CCCC(=O)NCCCN3CCOCC3)C2=O)cc1	84
CCOC(=O)c1ccccc1NC(=O)CSc1nc2ccccc2o1	-88*
O=C(COc1ccccc1)Nc1nnc(C23CC4CC(CC(C4)C2)C3)s1	-75*
O=S(=O)(Cc1cc(-c2ccccc2Cl)no1)c1ccccc1	-130*
CCOC(=O)c1c(C)[nH]c(N=Nc2cccc(OC)c2)c1C	-208*
Nc1cc2nc[nH]c2cc1N	-100*
CC(C)(C)NC(=O)COC(=O)c1ccccc1Nc1ccc(SC(F)F)cc1	-145*
Nc1nnc(SCc2cn3cc(Cl)ccc3n2)s1	-97*
CCOC(=O)c1cc2cc3ccccc3cc2[nH]1	-300*
CC(C)(CO)NC(=O)c1ccc2c(c1)C(=O)c1ccccc1-2	-96*
Cc1ccc2cc(CN(CCN(C)C)C(=O)Nc3ccc(Cl)cc3)c(=O)[nH]c2c1	-83*
Cc1ccc(Nc2ccc(NCc3ccccc3)nn2)cc1C	-87*
Cc1ccc(NC(=O)COC(=O)c2cccc3c2C(=O)c2ccccc2C3=O)c(C)c1	52
C/C(=N\NC(=O)c1nc2ccccn2c1C)c1ccco1	-135*
CCOC(=O)c1c(N/N=C/c2ccncc2)n[nH]c1C	-81*
CCOc1ccc(C2=Nc3ccccc3C(c3ccc(N4CCOCC4)cc3)=NN2)cc1	-95*
Cc1ccc(NNC(=S)Nc2ccc(C(C)C)cc2)c(C)c1	-145*
Cc1ccc2oc(C(=O)Nc3nnc(C)s3)c(C)c2c1	-68*
O=C(N=C1N=C2C=CC=CN2Cc2ccccc21)c1ccc(S(=O)(=O)N2CCCC2)cc1	-134*
CCOC(=O)CNc1c(-c2ccc(O)cc2)nc2ccc(Cl)cn12	-68*
SMILES	aSyn 5UTR act
N#C/C(=C/c1ccc(N2CCOCC2)o1)c1ccc(Br)cc1	-284*
Cc1cc(NC(=O)CCl)n(-c2nc3ccccc3s2)n1	-77*
COc1cc(C2=NOC(C(=O)Nc3ccc4c(c3)OCO4)C2)cc(OC)c1OC (configuration not stated)	-64*
O=C(COC(=O)c1ccccc1Cc1ccccc1)Nc1ccc(SC(F)F)cc1	-109*
O=c1cc(NS(=O)(=O)c2ccccc2)nc(SCc2ccccc2Cl)[nH]1	58
Cc1ccc(Nc2nc(-c3cccnc3)nc3ccccc23)cc1	-95*
Oc1ccc(CN2CCN(c3ccccc3)CC2)c2cccnc12	80
Cc1cccc(-c2noc(CCc3ccccc3)n2)c1	-121*
COc1ccc(C(=O)NCCSC2CCCCC2)cc1	-159*
